# Laboratory results from PubChem BioAssay (NCI).
# This is part of a sample that, as a whole, favours compounds with a hit. Of some 83,000 tested, about 20% had one in any assay.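 How to read the values: 0–100, growth inhibition (40 = 60% inhibited); 0, no net growth; -100 to 0, cell death (-40 = 40% of starting cells died; -100 = all dead).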 A number with no mark means an inactive call. Calls of active or inactive are those of the source. The calls were made as follows: active = growth percent below 10; inactive = the rest.
# Experiments:
# Assay in all cases: NCI-60 one-dose screen, 48 h (100 = growth as untreated, 0 = no growth, -100 = all killed)
# [1] = test system: NCI-H460 lung; conditions: 10 µM unless noted
# [2] = test system: 786-0 renal; conditions: 10 µM unless noted
# [3] = test system: COLO 205 colon; conditions: 10 µM
# [4] = test system: MALME-3M melanoma; conditions: 10 µM unless noted
# [5] = test system: RXF 393 renal; conditions: 10 µM unless noted
# [6] = test system: SF-295 CNS; conditions: 10 µM unless noted
# [7] = test system: SF-539 CNS; conditions: 10 µM unless noted
# [8] = test system: UACC-257 melanoma; conditions: 10 µM unless noted
# [9] = test system: HT29 colon; conditions: 10 µM unless noted
# [10] = test system: SK-MEL-5 melanoma; conditions: 10 µM unless noted
# [11] = test system: SK-MEL-2 melanoma; conditions: 10 µM unless noted
# [12] = test system: UO-31 renal; conditions: 10 µM unless noted
# [13] = test system: TK-10 renal; conditions: 10 µM unless noted
# [14] = test system: ACHN renal; conditions: 10 µM unless noted
# [15] = test system: A498 renal; conditions: 10 µM unless noted
# [16] = test system: HL-60(TB) leukemia; conditions: 10 µM unless noted
# [17] = test system: MOLT-4 leukemia; conditions: 10 µM
# [18] = test system: T-47D breast; conditions: 10 µM unless noted
# [19] = test system: SW-620 colon; conditions: 10 µM unless noted
# [20] = test system: HCC-2998 colon; conditions: 10 µM unless noted
SMILES,growth [1],growth [2],growth [3],growth [4],growth [5],growth [6],growth [7],growth [8],growth [9],growth [10],growth [11],growth [12],growth [13],growth [14],growth [15],growth [16],growth [17],growth [18],growth [19],growth [20]
Nc1ccc([N+](=O)[O-])c2c1Oc1ccccc1O2,111%,82.7%,99.3%,121%,49.5%,85.1%,89.7%,101%,103%,96.7%,102%,10%,94.4%,108%,72.9%,-17.4% (active),79.7%,72.7%,104%,108%
CC(C)[C@]12O[C@H]1[C@@H]1O[C@]13[C@]1(O[C@H]1C[C@H]1C4=C(CC[C@@]13C)C(=O)OC4)[C@@H]2OC(=O)OC(C)(C)C,2.11% (active),11.9%,,-35.6% (active),-52.2% (active),-28.7% (active),-20.2% (active),-7.48% (active),1.27% (active),-2.1% (active),-55.3% (active),1.21% (active),5.21% (active),9.88% (active),-36.6% (active),-15.7% (active),-3.98% (active),23.8%,1.09% (active),-38% (active)
O=S(=O)(Cl)c1ccccc1 (tested in a mixture with another compound),103%,102%,105%,92.2%,99.1%,,102%,97.1%,101%,99.2%,,85%,105%,93.9%,85%,,93%,97.7%,96.9%,100%
Cc1cc(CCl)c(C)cc1CCl,4.86% (active),36.9%,,82.9%,93.3%,25.7%,,62.1%,,70.1%,70.1%,33.9%,37.3%,,84.6%,15.3%,29.7%,,59.9%,71.4%
OB([O][Hg][c]1ccccc1)[O][Hg][c]1ccccc1,-21.4% (active),-76.6% (active),-100% (active),-88.1% (active),-94.3% (active),-32.1% (active),-87.7% (active),-98.3% (active),-55.8% (active),-96.7% (active),-74.9% (active),-94.1% (active),-94.5% (active),-95.6% (active),-31.2% (active),-53.3% (active),-38.8% (active),-42.4% (active),-48.9% (active),-45.5% (active)
O=[N+]([O-])c1ccc(F)c([N+](=O)[O-])c1F,106%,,115%,96%,109%,104%,105%,103%,103%,103%,93.7%,78.3%,99.9%,113%,93.7%,92.2%,58%,96.6%,88.2%,105%
CCCCCCCCCCCCOc1ccc(C(=O)Oc2ccc(CSP3(=O)OCC4OC(n5cnc6c(N)ncnc65)C(F)C4OP(=O)(O)OCC4OC(n5ccc(=O)[nH]c5=O)C(F)C4O3)cc2)cc1 (configuration not stated),106%,89.1%,,114%,60.8%,110%,24%,31.4%,78.8%,109%,86.6%,92.9%,77.5%,,71.3%,-18.4% (active),68.3%,88.5%,118%,105%
C=CC(=O)NC(O)C(Cl)(Cl)Cl (configuration not stated),110%,95.2%,111%,85.5%,129%,95.6%,102%,92.3%,106%,119%,84.3%,94.9%,95.9%,99.6%,120%,97.7%,83.8%,93.4%,111%,104%
C[As](=O)(O)c1ccc(C(=O)O)cc1,112%,109%,115%,112%,95.9%,99.8%,102%,102%,108%,108%,99.9%,93.2%,107%,114%,96.3%,102%,110%,110%,105%,116%
O=C(O)CC(Br)C(=O)CBr (configuration not stated),108%,99.1%,109%,103%,109%,98.2%,95.3%,102%,109%,106%,,86.1%,98.9%,99%,104%,105%,103%,103%,103%,116%
O=C1NC(=O)C(O)(C2(O)C(=O)NC(=O)NC2=O)C(=O)N1,100%,93.4%,79.9%,57.9%,,133%,88%,,104%,86.7%,77.5%,86.1%,118%,104%,89.1%,85.9%,85.2%,101%,96.4%,-55.7% (active)
Cc1cc(NC(=O)CCc2ccc(N3C(N)=NC(N)=NC3(C)C)cc2)ccc1S(=O)(=O)F,12.3%,20.9%,36%,32.3%,,5.44% (active),5.99% (active),,24.7%,13.9%,-21.1% (active),101%,14.1%,70.9%,59.8%,13.3%,21.6%,75.1%,23.1%,
NC(Cc1ccc(O)cc1)C(=O)N/N=C/c1ccc(N(CCCl)CCCl)cc1 (configuration not stated),27.1%,43%,112%,,95.3%,48.5%,33.3%,93.6%,100%,88.9%,72.8%,52.2%,115%,75.1%,82.3%,8.82% (active),29.8%,79.2%,86.9%,87.2%
CC1CC=CCC12C(=O)NC(=S)NC2=O (configuration not stated),106%,107%,122%,105%,106%,99%,98.8%,114%,107%,103%,131%,92.9%,103%,106%,72.9%,136%,109%,98.2%,104%,116%
O=C(CF)N(O)c1ccc(/C=C/c2ccccc2)cc1,13%,8.73% (active),68.8%,82.9%,50.7%,9.04% (active),36.2%,-7.11% (active),57.6%,77.1%,94.9%,36.2%,67.4%,13.9%,-31.7% (active),13.4%,34.9%,26%,56.5%,25.4%
C[CH2][Pb]([CH2]C)([CH2]C)[O]C(=O)c1ccc(N)cc1,69.5%,80.2%,92.5%,40.3%,34.2%,91.2%,87.4%,,79.8%,39%,39.3%,52.1%,,70.7%,60.3%,,60.5%,47.6%,28.7%,67.5%
O=C(/C=C/c1ccccc1)N[C@@H](CO)Cc1cnc[nH]1,105%,103%,104%,110%,118%,98.9%,95.6%,,105%,103%,102%,98.2%,93.5%,96.4%,115%,98.8%,93.8%,104%,106%,112%
